Experimental data reported in PubChem BioAssay AID504465 (National Center for Advancing Translational Sciences (NCATS), 2011).
About 210 (10%) of roughly 2,100 compounds were called active. Inconclusive results (about 53%) are left out. The call rests on the fitted dose curve; in most records, active means well fitted inhibition curve with a large enough effect; inconclusive means small, poorly fitted or top-dose-only effect, or effect the other way; inactive means no such curve, though single readings can be large or run the other way. This is one part of the list. Where a call stands in place of a potency, no number is given.

Assay: IN Cell qHTS Assay for Inhibitors of the mTORC1 Signaling Pathway in MEF (Tsc2-/-, p53-/-) Cells: Sytravon; further: nearly all actives have a fitted effect of over 60% in size
Conditions: phospho-rpS6 immunofluorescence, 24 h; series mostly up to 38.3 µM
Procedure, shortened: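 Tsc2-/-, p53-/- MEFs (empty-vector) treated with compound 24 h at 37 degree Celsius, then fixed and stained for phospho-rpS6 Ser235/236 (Alexa-488) plus Hoechst. Reported as % positive cells, thresholds set against 7.5 nM rapamycin and DMSO wells.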
Potency means the concentration at half of the fitted maximal effect.

Row | Compound | Potency
1 | COC(=O)c1c(-c2ccc(Cl)cc2)noc1N1CCN(c2cc(C)ccc2C)CC1 | inactive
2 | Fc1ccc(-c2csc(=Nc3cccc(C(F)(F)F)c3)n2Cc2ccc3c(c2)OCO3)cc1 | inactive
3 | CC(=O)c1ccc(N2CCN(S(=O)(=O)c3ccc(-c4coc(C)n4)cc3)CC2)cc1 | inactive
4 | Cc1ccc(CN2C(=O)c3ccccc3Sc3ccc(C(=O)NCCCN4CCOCC4)cc32)cc1 | 16.5 µM (active)
5 | Cc1cccc(OCC(=O)N(Cc2ccc(C(C)(C)C)cc2)Cc2ccco2)c1 | inactive
6 | CC(C)(C)c1ccc(Oc2nc3ccccn3c(=O)c2/C=C(\C#N)c2nc3ccccc3[nH]2)cc1 | inactive
7 | Cc1ccccc1OCCn1c(=N)n(C(C)C)c2ccccc21 | 9.27 µM (active)
8 | Cc1ccc(Cl)cc1-n1ncc2c(NC3CCCCCC3)ncnc21 | inactive
9 | Cc1ccc(NC(=O)c2cc(S(=O)(=O)NCCC3=CCCCC3)ccc2F)cc1C | inactive
10 | COc1ccc(C2=CC(c3ccc(F)cc3)n3ncc(C(=O)Nc4ccc(C)cc4)c3N2)cc1 (stereo not drawn) | inactive
11 | CCCn1c2ccccc2c2cnn(CC(=O)N(CCCOC)Cc3ccco3)c(=O)c21 | inactive
12 | O=c1c2ccccc2n(Cc2c(F)cccc2Cl)c(=O)n1Cc1ccccc1 | inactive
13 | N#Cc1ccc(-c2cccs2)nc1SCC(=O)Nc1cccc(C(F)(F)F)c1 | inactive
14 | COc1ccc(-n2ncc(C(=O)N3CCN(C4CCCCC4)CC3)c2C2CCN(C(=O)OC(C)(C)C)CC2)cc1 | inactive
15 | CCOCc1cc(CN2CCN(c3cccc(C(F)(F)F)c3)CC2)c(O)c2ncccc12 | inactive
16 | Cc1cn2c(=O)cc(COC(=O)c3ccc(NC(=O)COc4ccccc4C)cc3)nc2s1 | inactive
17 | CCCCCn1c(=N)n(CC(O)COc2cccc(C)c2)c2ccccc21 (stereo not drawn) | 2.61 µM (active)
18 | Brc1ccc(CNCCCSc2nnnn2-c2ccccc2)cc1 | inactive
19 | CCOc1ccc(CNCc2c(C(=O)O)n(Cc3ccccc3C)c3cc(OC)ccc23)cc1OC | inactive
20 | CCOC(=O)c1c(NC(=O)c2ccc(S(=O)(=O)N3CCCC(C)C3)cc2)sc2c1CCN(C(C)C)C2 (stereo not drawn) | inactive
21 | COc1ccc(NC(=O)CCS(=O)(=O)c2nc(-c3cccs3)cc(C(F)(F)F)n2)cc1OC | 16.5 µM (active)
22 | COc1ccc(NC(=O)c2c(NCc3ccc(C)o3)sc3c2CCC(C)C3)c(OC)c1 (stereo not drawn) | inactive
23 | COc1cc(C2CC(=O)Nc3cc4c(cc32)OCCO4)cc(OC)c1O (stereo not drawn) | inactive
24 | COc1ccc(Br)c(C(=O)Nc2cc3c(cc2N2CCCC2)n(C)c(=O)c(=O)n3C)c1 | inactive
25 | Cc1ccc2nc3c(cc(C(=O)NC4CCCCC4)c(=N)n3C(C)C)c(=O)n2c1 | inactive
26 | CCn1c2c(c(=O)n3ncc(C(=O)N4CCN(c5ccc(Cl)cc5)CC4)c13)CN(Cc1ccc(OC)cc1)CC2 | inactive
27 | O=C(NCc1ccc(Cl)cc1Cl)c1cccc(N2CCCS2(=O)=O)c1 | inactive
28 | CCOc1ccc(Nc2nc(Nc3ccc(OCC)cc3)nc(N3CCOCC3)n2)cc1 | 0.826 µM (active)
